Results as given in PubChem BioAssay (NCI).
This is part of a sample that, as a whole, favours compounds with a hit. Of some 79,000 tested, about 15% had one in any assay. Calls of active or inactive are those of the source. No stated cut-off is given here; in the data, active means growth inhibition above about 70%; inactive means the rest.

How the values were obtained:
[1] = NCI Yeast Anticancer Drug Screen. Data for the rad50 strain (AID 155);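 further: 0% = growth of vehicle-only cultures of the same strain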; settings: S. cerevisiae rad50 strain growth inhibition; at 50.0 µM; active compounds read high
How it was run: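 Genetically altered yeast (DNA repair pathway); compound treatment; growth inhibition vs vehicle ctrl.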

[2] = NCI Yeast Anticancer Drug Screen. Data for the mec2-1 strain (AID 157); settings: S. cerevisiae mec2-1 strain, at 50.0 µM, active compounds read high
How it was run: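 Compounds were applied to mec2-1 yeast cells. Their growth was then compared with that of vehicle-treated cultures to give growth inhibition.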

[3] = NCI Yeast Anticancer Drug Screen. Data for the sgs1 mgt1 strain (AID 161);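 further: 0% = growth of cultures given vehicle only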; settings: S. cerevisiae sgs1 mgt1 strain, at 50.0 µM, active compounds read high
How it was run: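 Yeast cells carrying a defined DNA-repair defect were exposed to test compounds. Growth inhibition was measured relative to vehicle-treated controls.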

[4] = NCI Yeast Anticancer Drug Screen. Data for the cln2 rad14 strain (AID 165);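 further: 0% = growth equal to vehicle treated cultures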; settings: S. cerevisiae cln2 rad14 strain, at 50.0 µM, active compounds read high
How it was run: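 Strain: cln2 rad14 yeast, altered in cell cycle control and DNA damage repair. Read-out: growth inhibition vs vehicle.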

[5] = NCI Yeast Anticancer Drug Screen. Data for the bub3 strain (AID 167); settings: S. cerevisiae bub3 mutant strain, at 50.0 µM, active compounds read high
How it was run: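 Yeast carrying a defined mutation is treated with each compound, and growth is compared with that of vehicle-exposed cells to give inhibition.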

[6] = NCI Yeast Anticancer Drug Screen. Data for the mlh1 rad18 strain (AID 175); settings: S. cerevisiae mlh1 rad18 strain growth inhibition; at 50.0 µM; active compounds read high
How it was run: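 A repair-deficient yeast strain is exposed to test compound, and growth is scored relative to vehicle-treated controls.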

Measured: growth inhibition

COc1cccc(CSCC(=O)O)c1
inactive: [1] -9.3% | [2] -26.5% | [3] -44.2% | [4] 7.25% | [5] -17.6% | [6] -1.6%

c1ccc(CCCCc2ccccc2)cc1
inactive: [1] 25.1% | [2] 3.2% | [3] 14.1% | [4] 6.4% | [5] 3.35% | [6] 11.4%

O=C(Nc1ccc(Cl)cc1[N+](=O)[O-])N1CCN(c2ccccc2)CC1
inactive: [1] -8.35% | [2] 21.9% | [3] 29.4% | [4] -10.3% | [5] 44.3% | [6] 28.1%

CCOC(=O)CC1(CC(=O)OCC)OCCO1
inactive: [1] -6.2% | [2] 7.1% | [3] -2.05% | [4] -4.15% | [5] -28.8% | [6] -26.2%

O=C(O)COc1c(F)cc(F)cc1Cl
inactive: [1] 18.1% | [2] 1.9% | [3] 18.4% | [4] -1.05% | [5] 12% | [6] 7.35%

Cc1cccc[n+]1[O-]
inactive: [1] 10.8% | [2] -8% | [3] 5.9% | [4] -13.7% | [5] 1.65% | [6] 7%

O=C(Oc1ccc([N+](=O)[O-])cc1)C(CSC(c1ccccc1)(c1ccccc1)c1ccccc1)NC(c1ccccc1)(c1ccccc1)c1ccccc1 (configuration not stated)
inactive: [1] -3.05% | [2] 20.9% | [3] 6.5% | [4] -19.8% | [5] -3.6% | [6] 23.9%

CNC(=O)Sc1ccc([N+](C)(C)C)cc1
inactive: [1] 9.8% | [2] 0.1% | [3] 19.8% | [4] -7.5% | [5] 18.8% | [6] 30.3%

CN(C)CC1CCCCCCCCCC(CN(C)C)C1=O (configuration not stated)
inactive: [1] -26.4% | [2] 19.9% | [3] -11.3% | [4] -1.6% | [5] -21.4% | [6] 66.7%

CCOC(=O)C1=C(C(C)=O)C(c2ccc(OC)c(OC)c2)C(C(C)=O)=C(C(=O)OCC)N1
inactive: [1] 35.5% | [2] 12.9% | [3] 8.9% | [4] 35% | [5] -4.95% | [6] 8.55%

CC1(C)CC(=O)C(N=Nc2ccccc2)=C(O)C1
inactive: [1] 0.7% | [2] 2.3% | [3] -2.55% | [4] -49.4% | [5] 24.2% | [6] -0.75%

COC(=O)c1sc(N2CCCC2)nc1N
inactive: [1] -4.95% | [2] 9.95% | [3] 6.4% | [4] -1.3% | [5] 11.4% | [6] -1.85%

Nc1nc(=O)n(CCCOc2ccc([N+](=O)[O-])c(Cl)c2)cc1-c1ccc(Cl)c(Cl)c1
inactive: [1] -1.2% | [2] -8.2% | [3] -5.4% | [4] -21.4% | [5] -3.15% | [6] 6.2%

Cc1ccc(N)c(C#N)c1
inactive: [1] -11.8% | [2] 11.7% | [3] -5.7% | [4] 1% | [5] -5% | [6] 4.65%

C=CCNC(=S)/N=C\C(C(=O)OCC)=C(/O)C(=O)OCC
inactive: [1] -18.6% | [2] -18.4% | [3] -16.6% | [4] -21.7% | [5] -8.85% | [6] -29.8%

CC(=Nc1cc(Cl)cc(Cl)c1)c1ccncc1
inactive: [1] -25.1% | [2] -21.2% | [3] -31.4% | [4] -5.05% | [5] 16.4% | [6] -49.8%

CSCCC(NC(=O)CCCOc1ccc(Cl)cc1C)C(=O)O (configuration not stated)
inactive: [1] 1.8% | [2] -12% | [3] 3.85% | [4] -29.9% | [5] -0.9% | [6] -5.25%

NC(=O)C(=CN1C(=O)/C(=C/c2ccccc2O)SC1=S)C(N)=O
inactive: [1] -21.6% | [2] 2.9% | [3] 10.9% | [4] 28.4% | [5] -4.85% | [6] -24.1%

Cc1cc(=O)[nH]n1-c1ccc([N+](=O)[O-])cc1
inactive: [1] 6.15% | [2] -2.4% | [3] 5.3% | [4] -9.8% | [5] -1.7% | [6] 14.8%

Cc1ccoc1
inactive: [1] 12.5% | [2] -18.1% | [3] 6.45% | [4] 11.8% | [5] 26.8% | [6] 15.8%

CN(C)CCNC(=O)c1ccc(Cl)c2cc3ccccc3nc12
active: [1] 83.3% | [6] 85.8%
inactive: [2] 66.3% | [3] 58% | [4] 50.7% | [5] 15.7%

CCCCCCCCCCCCCCCCCCNC(=O)c1c(Br)c(Br)cc(Br)c1C(=O)O
inactive: [1] -1.45% | [2] 8.55% | [3] 13.2% | [4] -8.35% | [5] -3.7% | [6] 6.75%

Cc1ccc(N=Nc2ccc(C)cc2NC(=O)Nc2cc(C)ccc2C)cc1
inactive: [1] -3.7% | [2] 8.05% | [3] 27% | [4] -10.9% | [5] 26.1% | [6] -10.4%

BrC1=NOC2c3cccc4cccc(c34)C12 (configuration not stated)
inactive: [1] 2.4% | [2] 8.95% | [3] 19.6% | [4] 42% | [5] 34% | [6] 22.8%

CCOC(=O)C(=CNC(=S)Nc1ccc(OCC)cc1)C(=O)OCC
inactive: [1] -9.75% | [2] -24.5% | [3] -7.85% | [4] -16.3% | [5] 11.5% | [6] 6.05%

Cc1cccc(N2CCN(c3ccc4nonc4c3[N+](=O)[O-])CC2)c1
inactive: [1] -5.05% | [2] -4.4% | [3] -9.9% | [4] -13% | [5] -13.9% | [6] -15.3%

CC(C)=CCCc1cc(-c2cc(CCC=C(C)C)nc(N)n2)nc(N)n1
inactive: [1] 3.5% | [2] -10.9% | [3] -3.2% | [4] -7.1% | [5] -22.9% | [6] 15.1%

CN(C)c1ccc(C(Cc2ccccc2)C2NC(=S)NC2=O)cc1 (configuration not stated)
inactive: [1] -6% | [2] -34.5% | [3] 11.2% | [4] 11.3% | [5] 7.7% | [6] -40.5%

CCCCC(CC)COC(=O)Cc1ccccc1 (configuration not stated)
inactive: [1] 17.3% | [2] 17.1% | [3] 15.8% | [4] -5.85% | [5] 40.1% | [6] 34.7%

Oc1cc(O)c2c(c1)O[C@@H](c1ccc(O)c(O)c1)[C@H](O)C2
inactive: [1] 5.75% | [2] -37.4% | [3] 0.2% | [4] 6.15% | [5] -12.7% | [6] 7.55%

COC(=O)[C@]1(NC(=O)c2ccccc2)C[C@H]1C=O
inactive: [1] 21% | [2] 15.2% | [3] 14.4% | [4] 10.9% | [5] 9.6% | [6] -54.8%

CCN1CCNC(=O)C1c1ccccc1 (configuration not stated)
inactive: [1] -9.3% | [2] 16.1% | [3] -17.2% | [4] 1.35% | [5] -1.1% | [6] 1.05%

CC1(C)NC(c2ccccc2)c2ccsc2-n2cccc21 (configuration not stated)
inactive: [1] -27.7% | [2] -29.7% | [3] -15.7% | [4] 18.9% | [5] -9.85% | [6] -8.6%

CCOc1cc2c(cc1O)C(O)C[C@@H]1[C@@H]2CC[C@]2(C)[C@@H](O)CC[C@@H]12 (some centres not stated)
inactive: [1] 14.8% | [2] -7.9% | [3] 22.7% | [4] 11.9% | [5] 24.2% | [6] 25.1%

Cc1csc(-c2ccncc2)n1
inactive: [1] 6.05% | [2] 6.9% | [3] -1.55% | [4] -8.3% | [5] 20.5% | [6] -5.35%

COc1ccc(C(=O)C(CO)Oc2ccccc2OC)cc1OC (configuration not stated)
inactive: [1] -3.05% | [2] 7.5% | [3] -20.2% | [4] 4.25% | [5] -13.5% | [6] -1.35%

CCc1nc(N)nc(N)c1-c1ccc(OC)c(N)c1
inactive: [1] 22.4% | [2] 28.1% | [3] 22.6% | [4] 35.7% | [5] 13.6% | [6] 43.4%

COCc1cc(C(C)(C)C)cc(CNC2CCCCC2)c1O
inactive: [1] 16% | [2] 12.2% | [3] 27.1% | [4] 13.4% | [5] 12.5% | [6] 10.7%

CCCCOC1NC(=O)Oc2ccccc21 (configuration not stated)
inactive: [1] -9.35% | [2] 4% | [3] -3.15% | [4] -28.5% | [5] -4.95% | [6] 15.1%

C/C=C/c1cc(C)cc(C)c1OC(C)CC (configuration not stated)
inactive: [1] -2.45% | [2] -9.75% | [3] 11.4% | [4] -34.5% | [5] -17.9% | [6] 10.1%

Oc1ccc(-c2csc(Nc3ccccn3)n2)cc1O
active: [1] 98.4% | [2] 99% | [3] 99% | [4] 97.2% | [5] 97.7% | [6] 98.8%

COc1ccc(C2C(Cl)C(=O)N2n2cnc3ccccc3c2=O)cc1OC (configuration not stated)
inactive: [1] -20.7% | [2] -0.35% | [3] 0.1% | [4] 8.9% | [5] -10.9% | [6] -21.6%
